Screening results as filed in PubChem.
PP1 counter = PP1-alpha phosphatase inhibitors, primary screen, counter-screen for PP5 inhibitor project, biochemical, fluorescence, OMFP substrate, single point; Serine/threonine-protein phosphatase PP1-alpha catalytic subunit (Homo sapiens), P62136; purified PP1alpha; inhibition, % at 6.7 µM; 320,000 compounds, 0.9% hits; AID 2235, 2010;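 active = inhibition above the mean inhibition of all tested compounds plus 3 SD, computed separately for each screening campaign, cut at about 15% in these data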
PAFAH1B3 inh = PAFAH1B3 enzyme inhibitors, primary screen, biochemical, fluorescence polarization, human. Platelet-activating factor acetylhydrolase IB subunit alpha1 (Homo sapiens), Q15102. recombinant PAFAH1B3, FP-rhodamine probe. inhibition, % at 3.39 µM. 340,000 compounds, 0.28% hits;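 active = inhibition above the screen-wide average of all tested compounds plus 3 SD, cut at about 25% in these data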;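 also: 0% = enzyme with DMSO only and 100% = wells lacking PAFAH1B3 protein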
pPAFAH inh = pPAFAH enzyme inhibitors, primary screen, biochemical, fluorescence polarization, human; recombinant pPAFAH, FP-rhodamine probe fluorescence polarization; Platelet-activating factor acetylhydrolase (Homo sapiens), Q13093; inhibition, % at 3.39 µM; 330,000 compounds, 1.5% hits;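 active = inhibition above the mean inhibition across the screen plus 3 SD, cut at about 25% in these data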;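 also: inhibitors block binding of the rhodamine activity-based probe so polarization drops; 0% = enzyme with DMSO and 100% = wells lacking pPAFAH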
Target sequence (Q13093 whole entry, looked up): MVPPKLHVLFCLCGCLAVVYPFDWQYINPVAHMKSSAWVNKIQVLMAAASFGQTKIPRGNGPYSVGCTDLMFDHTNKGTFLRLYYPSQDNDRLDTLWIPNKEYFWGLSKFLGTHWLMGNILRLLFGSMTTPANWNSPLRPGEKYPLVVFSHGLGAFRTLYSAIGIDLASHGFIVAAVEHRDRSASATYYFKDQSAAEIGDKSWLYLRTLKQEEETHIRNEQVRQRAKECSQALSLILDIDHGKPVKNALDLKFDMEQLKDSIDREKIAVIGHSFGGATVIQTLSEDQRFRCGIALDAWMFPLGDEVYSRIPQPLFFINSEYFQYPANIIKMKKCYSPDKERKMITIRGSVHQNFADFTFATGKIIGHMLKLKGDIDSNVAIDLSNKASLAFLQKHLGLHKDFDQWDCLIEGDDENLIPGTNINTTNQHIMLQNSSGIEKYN
PAFAH1B2 FP inh = PAFAH1B2 enzyme inhibitors, primary screen, biochemical, fluorescence polarization, human; Platelet-activating factor acetylhydrolase IB subunit alpha2 (Homo sapiens), P68402; recombinant PAFAH1B2, FP-rhodamine activity probe; inhibition, % at 3.39 µM; 340,000 compounds, 1.2% hits;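 active = inhibition above the mean of all tested compounds plus 3 SD, cut at about 24% in these data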;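 also: 0% = enzyme with DMSO and 100% = wells lacking PAFAH1B2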
Target sequence (P68402 whole entry, looked up): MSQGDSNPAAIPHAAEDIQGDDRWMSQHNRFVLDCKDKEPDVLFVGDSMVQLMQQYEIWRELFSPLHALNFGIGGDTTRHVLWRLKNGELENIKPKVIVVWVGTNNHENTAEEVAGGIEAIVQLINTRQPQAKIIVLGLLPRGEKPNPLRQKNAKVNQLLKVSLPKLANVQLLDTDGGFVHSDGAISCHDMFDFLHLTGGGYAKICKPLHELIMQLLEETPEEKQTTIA
PP5 primary = PP5 phosphatase inhibitors, primary screen, biochemical, fluorescence | purified PP5c, OMFP substrate fluorescence | Serine/threonine-protein phosphatase 5 (Homo sapiens), P53041 | inhibition, % at 6.7 µM | 320,000 compounds, 0.18% hits | AID 1987, 2009;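 active = inhibition above the campaign's mean inhibition across all tested compounds plus 3 SD, cut at about 9.5% in these data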;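 also: 0% = DMSO only and 100% = 100 µM cantharidin control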
PAFAH2 FP inh = PAFAH2 enzyme inhibitors, primary screen, biochemical, fluorescence polarization, human. recombinant PAFAH2, FP-rhodamine activity probe. 340,000 compounds, 0.99% hits. inhibition, % at 3.39 µM. AID 492956, 2010. Platelet-activating factor acetylhydrolase 2, cytoplasmic (Homo sapiens), Q99487;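 active = inhibition above the mean over all tested compounds plus 3 SD, cut at about 30% in these data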;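 also: inhibitors block probe labeling of enzyme so polarization drops; 0% = enzyme with DMSO and 100% = wells lacking PAFAH2 protein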
PP1 confirm = PP1 phosphatase inhibitors, confirmation, biochemical, fluorescence, OMFP substrate, triplicate. purified PP1alpha. shares compounds with PP1 counter. inhibition, % at 6.7 µM. 1,900 compounds, 52% hits;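 active = mean PP1 inhibition above a set limit taken from the earlier primary screen, cut at about 15% in these data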
PP5 inh counter = PP5 phosphatase inhibition by PP1 hits, confirmation, counter-screen for PP1 inhibitor project, biochemical, fluorescence, triplicate | shares compounds with PP1 counter | purified PP5c, OMFP fluorescence | inhibition, % at 6.7 µM | 1,900 compounds, 4% hits;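 active = mean PP5 inhibition over triplicate wells above about 9.5% taken from the earlier PP1 screen, limit read from the data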
* marks the source's active call; other numbers are inactive results; / = not tested or not shown. Only some compounds are listed: those with a hit (about 3.4% of all), similar ones and a draw of the others.

SMILES | PP1 counter | PAFAH1B3 inh | pPAFAH inh | PAFAH1B2 FP inh | PP5 primary | PAFAH2 FP inh | PP1 confirm | PP5 inh counter
C#CCOCCOCCOCCNc1nc(N2CCN(C(=O)CCCCCCCCCCNC(=O)[C@H](CCCCN)n3cc(C)nn3)CC2)nc(N2CCN(C(=O)CCCCCCCCCCNC(=O)[C@@H]([C@H](C)CC)n3cc(CCCCCN)nn3)CC2)n1 | 60* | 21 | 0 | -4 | 5 | -6 | 28* | -1
O=C(O)c1cc(-c2ccc(Cl)cc2)n(-c2cccc(Cl)c2)n1 | 50* | -5 | 2 | 16 | 1 | 3 | 49* | 1
C#CCOCCOCCOCCNc1nc(N2CCN(C(=O)CCCCCCCCCCNC(=O)[C@H](CCCCN)n3cc(CCO)nn3)CC2)nc(N2CCN(C(=O)CCCCCCCCCCNC(=O)[C@H](CCCCN)n3cc(CCO)nn3)CC2)n1 | 18* | -1 | 1 | -8 | 1 | -9 | -15 | -4
Cc1ccc(Cl)c(OCC(=O)NC2CCN(Cc3ccccc3)CC2)c1 | -6 | 2 | 1 | 0 | -2 | -1 | / | /
CCOC(=O)c1sc(-c2ccc(Cl)cc2Cl)nc1O | 21* | 5 | 13 | 8 | -2 | 2 | 21* | -4
CCN(C(=O)Cn1ccc(C(F)(F)F)n1)c1c(N)n(Cc2ccccc2)c(=O)[nH]c1=O | -4 | 4 | 2 | -3 | 4 | -1 | / | /
COc1cc([N+](=O)[O-])cc(/C=N/NC(=O)C(C)Nc2cccc(C)c2)c1O (stereo unspecified) | 22* | 14 | 18 | 12 | 6 | 11 | 9 | -6
CCN(CC)S(=O)(=O)c1ccc(NC(=O)Nc2cccc(C(F)(F)F)c2)cc1 | 6 | -106 | -71 | -58 | 8 | -96 | / | /
COc1ccc(-c2cc(-c3ccc(Cl)cc3)c(C#N)c(SCC(=O)O)n2)cc1 | 48* | 3 | -8 | 3 | 2 | 4 | 28* | 0
Cc1cccc(NC(=O)CN2C(=O)N/C(=C/c3cc(C)n(-c4ccncc4)c3C)C2=O)c1 | 19* | -12 | 12 | -11 | 0 | -4 | 14 | -2
O=C(N/N=C/c1cc2ccccc2nc1Cl)/C(=C/c1cccs1)NC(=O)c1ccccc1 | 18* | -32 | -44 | -14 | 1 | -30 | 7 | -1
Cc1cc(C)n2nc(C(=O)NNC(=O)c3ccccc3)nc2n1 | 0 | 5 | 0 | -1 | 1 | 1 | / | /
O=C(Nc1nnc(C2CC2)o1)c1ccc(S(=O)(=O)N2CCCc3ccccc32)cc1 | 33* | 2 | 7 | 12 | 2 | -3 | 31* | 1
CCC1(CC)Cc2ccccc2C2=C(C(=O)N3CCCCC3)C(=O)C(=O)N21 | 4 | 4 | 3 | 17 | 0 | 4 | / | /
NS(=O)(=O)c1cc(C(=O)OCC(=O)NC2CCCCCCC2)ccc1Cl | / | 6 | / | 16 | / | 9 | / | /
Cc1ccc(/C=C2\C(=N)N3N=C(CC(=O)N4CCOCC4)SC3=NC2=O)o1 | -3 | 12 | 11 | 0 | -2 | 11 | / | /
Cn1cnnc1SCC(=O)Nc1ccc(Cl)c(S(=O)(=O)N2CCOCC2)c1 | -7 | 5 | 4 | 3 | -1 | 2 | / | /
N#CCCN(C(=O)COC(=O)CCN=C1NS(=O)(=O)c2ccccc21)c1ccc(F)cc1 | 39* | 2 | 1 | 3 | -1 | -2 | -3 | -2
Cc1cccc(NC(=O)CN2C(=O)N/C(=C\c3ccc(N4CCOCC4)cc3)C2=O)c1 | 20* | 3 | 9 | 5 | 0 | 5 | 25* | -4
CCCN1CCN(CC(=O)NCC(=O)Nc2cccc(C)c2C)CC1 | / | 3 | / | 3 | / | -4 | / | /
O=C(N/N=C/c1ccncc1)c1cccc(NC(=O)c2ccc(Cl)cc2)c1 | 31* | -5 | 9 | 0 | 1 | -7 | 12 | -1
COc1ccc(/C=N/Nc2cc(C)nc3ccc(Br)cc23)cc1 | 22* | 8 | 11 | 8 | 3 | -3 | -6 | 6
COc1ccc(NC(=O)NNC(=O)c2ccc3ccccc3c2O)c(OC)c1 | 0 | 24 | 11 | 8 | -2 | 0 | / | /
Cc1cccnc1Nc1nc(-c2ccccn2)cs1 | 28* | 15 | 5 | 2 | 6 | 6 | 36* | 5
CN(C)c1ccc2c(c1)C(=NO)c1ccccc1-2 | / | 7 | / | 4 | / | 0 | / | /
O=C(CCNS(=O)(=O)c1ccc(Cl)cc1)OCC(=O)N1CCN(C(=O)c2ccco2)CC1 | -2 | 3 | 9 | 4 | 2 | -2 | / | /
COc1ccc2c(Cl)c(C(=O)NCCCn3ccnc3)sc2c1Cl | 18* | 0 | 3 | -2 | -3 | 4 | 3 | -4
O=C(O)c1ccc2c(c1)C(=O)N(CCc1c[nH]c3ccccc13)C2=O | / | 4 | / | 5 | / | 15 | / | /
Cc1nc(Nc2cnc(/C=C/c3cc(C(=O)Nc4cccc(C(F)(F)F)c4)ccc3C)cn2)cc(N2CCNCC2)n1 | 23* | / | 1 | / | 2 | / | -6 | -2
O=C(NNc1nc(-c2ccccc2)c2cc(Br)ccc2n1)c1ccc(S(=O)(=O)N2CCCCC2)cc1 | 13 | 0 | 0 | -2 | 4 | -14 | / | /
